# Values joined by “and” are separate entries in the source; they are usually repeats but may differ in a detail not shown here. Equal values may be shown once. For some of these results: Measured potencies and affinities stand elsewhere.
# Key:
# Design in all cases: scale not given: direction of the effect not stated beside the values
# [1] = target: Protein translocase subunit SecA (Escherichia coli (strain K12)) (UniProt P10408); test: Assay to Identify E. coli SecA ATPase Inhibitors; type: functional; settings: 30 µM
# [2] = target: T1, Ubiquitin-activating enzyme e1, putative (Leishmania donovani (strain BPK282A1)) (UniProt E9BSI1); test: Leishmania donovani Ubiquitin Activating Enzyme (LdE1); type: functional; settings: 30 µM
# T1 sequence (whole entry): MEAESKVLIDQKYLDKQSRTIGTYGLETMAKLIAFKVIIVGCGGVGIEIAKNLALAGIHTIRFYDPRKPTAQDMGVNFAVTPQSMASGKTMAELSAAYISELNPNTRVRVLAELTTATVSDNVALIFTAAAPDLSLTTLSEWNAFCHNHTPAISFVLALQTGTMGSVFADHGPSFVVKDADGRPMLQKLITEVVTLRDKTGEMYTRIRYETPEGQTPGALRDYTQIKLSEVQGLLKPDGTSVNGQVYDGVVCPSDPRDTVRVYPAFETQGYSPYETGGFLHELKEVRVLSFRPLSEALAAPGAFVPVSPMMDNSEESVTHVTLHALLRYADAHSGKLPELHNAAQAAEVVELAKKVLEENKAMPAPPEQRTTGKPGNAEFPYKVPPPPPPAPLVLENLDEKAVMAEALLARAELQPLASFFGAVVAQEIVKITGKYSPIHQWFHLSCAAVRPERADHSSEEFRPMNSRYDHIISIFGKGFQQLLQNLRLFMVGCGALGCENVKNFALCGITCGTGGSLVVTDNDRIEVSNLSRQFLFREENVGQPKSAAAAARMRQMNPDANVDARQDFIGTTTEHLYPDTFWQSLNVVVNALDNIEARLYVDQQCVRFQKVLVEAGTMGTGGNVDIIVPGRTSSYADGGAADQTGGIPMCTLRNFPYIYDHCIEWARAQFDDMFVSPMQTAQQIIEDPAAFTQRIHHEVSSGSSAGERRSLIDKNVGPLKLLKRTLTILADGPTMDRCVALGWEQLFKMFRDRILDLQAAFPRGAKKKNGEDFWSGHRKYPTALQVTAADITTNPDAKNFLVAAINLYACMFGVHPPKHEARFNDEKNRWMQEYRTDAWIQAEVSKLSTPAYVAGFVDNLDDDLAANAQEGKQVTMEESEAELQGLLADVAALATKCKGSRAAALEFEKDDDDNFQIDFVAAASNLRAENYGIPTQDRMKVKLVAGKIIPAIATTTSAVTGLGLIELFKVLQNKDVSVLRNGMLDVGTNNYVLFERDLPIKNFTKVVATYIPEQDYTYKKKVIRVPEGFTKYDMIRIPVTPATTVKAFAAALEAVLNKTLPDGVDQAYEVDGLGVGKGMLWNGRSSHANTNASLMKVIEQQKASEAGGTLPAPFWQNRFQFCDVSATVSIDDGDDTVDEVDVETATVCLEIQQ
# [3] = target: AMP-activated protein kinase, AMPK (Homo sapiens) (UniProt P54646+O43741+P54619+Q9UGJ0+Q9Y478+Q13131+Q9UGI9); test: AMP-dependent Kinase enzyme assay. An in vitro enzyme assay that detects ADP turnover that is directly proportional to AMPK activity. This uses naive AMPK that is activated during the assay with MK-8722; type: functional; settings: 30 µM
# [4] = target: Sialic acid-binding Ig-like lectin 9 (Homo sapiens) (UniProt Q9Y336); test: Hs-Siglec9 ALPHAscreen SOP 20170721; settings: 10 µM
# Trypanosoma cruzi = test: Trypanosoma cruzi phosphomannomutase and mannose-1-phosphate guanylyltransferase assay; type: functional; settings: 10 µM
# [5] = target: T2, Arginase-2, mitochondrial (Homo sapiens) (UniProt P78540); test: in vitro enzyme assay to detect the production of urea directly proportional to the activity of Arginase II; type: functional; settings: 33.3 µM; further: in the data most compounds retested in dose-response had high values
# T2 sequence (whole entry): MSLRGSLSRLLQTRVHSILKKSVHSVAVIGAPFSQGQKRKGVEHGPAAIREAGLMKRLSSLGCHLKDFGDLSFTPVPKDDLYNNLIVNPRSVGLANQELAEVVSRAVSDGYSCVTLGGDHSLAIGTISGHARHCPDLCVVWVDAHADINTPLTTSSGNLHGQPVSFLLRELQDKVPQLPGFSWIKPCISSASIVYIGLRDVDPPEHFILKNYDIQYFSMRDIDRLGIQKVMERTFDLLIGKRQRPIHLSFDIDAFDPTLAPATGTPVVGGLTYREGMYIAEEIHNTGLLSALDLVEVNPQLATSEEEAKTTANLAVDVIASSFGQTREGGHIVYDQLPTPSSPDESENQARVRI
# [6] = target: T3, Proteasome subunit beta (Trypanosoma cruzi) (UniProt O96673); test: Trypanosoma cruzi proteasome chymotrypsin-like activity (TcProtChymo) assay.; further: in the data most compounds retested in dose-response had high values; type: functional; settings: 9.37 µM
# T3 sequence (whole entry): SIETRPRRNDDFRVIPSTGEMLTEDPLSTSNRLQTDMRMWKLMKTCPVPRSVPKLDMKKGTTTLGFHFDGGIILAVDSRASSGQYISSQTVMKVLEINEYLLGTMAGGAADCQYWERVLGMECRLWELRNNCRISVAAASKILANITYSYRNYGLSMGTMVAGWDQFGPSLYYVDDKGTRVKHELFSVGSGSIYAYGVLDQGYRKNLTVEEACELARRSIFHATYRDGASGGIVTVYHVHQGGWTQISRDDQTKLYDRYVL
# Homo sapiens = species: Homo sapiens; test: To identify inhibition of the IFN signalling (Jak-Stat) pathway via expression of an eGFP reporter gene under the control of an IFN-stimulated response element (ISRE) containing MxA promoter.; type: functional; settings: 30 µM
# [7] = target: T4, Tyrosyl-tRNA synthetase, putative (Trypanosoma cruzi (strain CL Brener)) (UniProt Q4DSP6); test: Trypanosoma cruzi tyrosyl tRNA synthetase (TcYRS) _High Tyrosine SOP; type: functional; settings: 30 µM; further: in the data most compounds retested in dose-response had high values
# T4 sequence (whole entry): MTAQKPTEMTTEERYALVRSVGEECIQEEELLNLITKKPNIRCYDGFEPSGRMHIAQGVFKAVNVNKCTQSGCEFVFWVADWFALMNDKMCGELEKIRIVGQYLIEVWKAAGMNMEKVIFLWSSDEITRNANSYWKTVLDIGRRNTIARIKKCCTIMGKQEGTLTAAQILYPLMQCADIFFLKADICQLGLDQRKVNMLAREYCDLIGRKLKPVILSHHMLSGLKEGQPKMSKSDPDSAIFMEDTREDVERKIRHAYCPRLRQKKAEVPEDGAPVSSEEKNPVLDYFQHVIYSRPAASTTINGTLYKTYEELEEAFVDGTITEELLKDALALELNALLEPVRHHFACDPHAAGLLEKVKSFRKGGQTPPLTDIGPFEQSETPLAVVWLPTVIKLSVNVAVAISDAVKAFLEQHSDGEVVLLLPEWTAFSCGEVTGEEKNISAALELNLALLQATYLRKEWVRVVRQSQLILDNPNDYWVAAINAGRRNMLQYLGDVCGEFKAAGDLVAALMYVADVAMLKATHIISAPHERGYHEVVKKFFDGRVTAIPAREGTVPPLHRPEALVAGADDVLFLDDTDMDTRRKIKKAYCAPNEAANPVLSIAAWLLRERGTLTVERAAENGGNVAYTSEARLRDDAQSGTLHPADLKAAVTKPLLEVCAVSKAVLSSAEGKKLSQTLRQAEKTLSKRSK
# [8] = target: T4, Tyrosyl-tRNA synthetase, putative (Trypanosoma cruzi (strain CL Brener)); test: Trypanosoma cruzi tyrosyl tRNA synthetase (TcYRS) SOP; type: functional; settings: 30 µM
# [9] = target: Chromo domain-containing protein 1 (Saccharomyces cerevisiae (strain ATCC 204508 / S288c) (Baker's yeast)) (UniProt P32657); test: ScCHD-1 Enzyme Inhibition Assay; type: functional; settings: 30 µM; further: in the data most compounds retested in dose-response had high values
# N/A = test: Trypanosoma cruzi proteasome luciferase counter-screen; type: functional; settings: 9.37 µM
# Sialic acid-binding Ig-like lectin 9 (Homo sapiens), sequence (Q9Y336 whole entry): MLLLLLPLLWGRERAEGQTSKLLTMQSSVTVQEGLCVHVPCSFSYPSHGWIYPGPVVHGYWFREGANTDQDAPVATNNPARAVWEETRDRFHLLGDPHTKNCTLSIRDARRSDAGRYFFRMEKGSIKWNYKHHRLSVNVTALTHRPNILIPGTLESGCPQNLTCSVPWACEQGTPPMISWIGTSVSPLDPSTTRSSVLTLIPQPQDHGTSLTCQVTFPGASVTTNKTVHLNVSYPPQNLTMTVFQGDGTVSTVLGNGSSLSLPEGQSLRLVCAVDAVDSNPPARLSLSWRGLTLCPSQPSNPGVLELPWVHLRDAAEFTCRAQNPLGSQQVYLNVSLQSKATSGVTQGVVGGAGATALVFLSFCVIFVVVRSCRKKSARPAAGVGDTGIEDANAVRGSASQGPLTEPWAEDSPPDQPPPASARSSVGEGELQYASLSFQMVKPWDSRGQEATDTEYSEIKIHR
# Chromo domain-containing protein 1 (Saccharomyces cerevisiae (strain ATCC 204508 / S288c) (Baker's yeast)), sequence (P32657 whole entry, the tested form may be a part): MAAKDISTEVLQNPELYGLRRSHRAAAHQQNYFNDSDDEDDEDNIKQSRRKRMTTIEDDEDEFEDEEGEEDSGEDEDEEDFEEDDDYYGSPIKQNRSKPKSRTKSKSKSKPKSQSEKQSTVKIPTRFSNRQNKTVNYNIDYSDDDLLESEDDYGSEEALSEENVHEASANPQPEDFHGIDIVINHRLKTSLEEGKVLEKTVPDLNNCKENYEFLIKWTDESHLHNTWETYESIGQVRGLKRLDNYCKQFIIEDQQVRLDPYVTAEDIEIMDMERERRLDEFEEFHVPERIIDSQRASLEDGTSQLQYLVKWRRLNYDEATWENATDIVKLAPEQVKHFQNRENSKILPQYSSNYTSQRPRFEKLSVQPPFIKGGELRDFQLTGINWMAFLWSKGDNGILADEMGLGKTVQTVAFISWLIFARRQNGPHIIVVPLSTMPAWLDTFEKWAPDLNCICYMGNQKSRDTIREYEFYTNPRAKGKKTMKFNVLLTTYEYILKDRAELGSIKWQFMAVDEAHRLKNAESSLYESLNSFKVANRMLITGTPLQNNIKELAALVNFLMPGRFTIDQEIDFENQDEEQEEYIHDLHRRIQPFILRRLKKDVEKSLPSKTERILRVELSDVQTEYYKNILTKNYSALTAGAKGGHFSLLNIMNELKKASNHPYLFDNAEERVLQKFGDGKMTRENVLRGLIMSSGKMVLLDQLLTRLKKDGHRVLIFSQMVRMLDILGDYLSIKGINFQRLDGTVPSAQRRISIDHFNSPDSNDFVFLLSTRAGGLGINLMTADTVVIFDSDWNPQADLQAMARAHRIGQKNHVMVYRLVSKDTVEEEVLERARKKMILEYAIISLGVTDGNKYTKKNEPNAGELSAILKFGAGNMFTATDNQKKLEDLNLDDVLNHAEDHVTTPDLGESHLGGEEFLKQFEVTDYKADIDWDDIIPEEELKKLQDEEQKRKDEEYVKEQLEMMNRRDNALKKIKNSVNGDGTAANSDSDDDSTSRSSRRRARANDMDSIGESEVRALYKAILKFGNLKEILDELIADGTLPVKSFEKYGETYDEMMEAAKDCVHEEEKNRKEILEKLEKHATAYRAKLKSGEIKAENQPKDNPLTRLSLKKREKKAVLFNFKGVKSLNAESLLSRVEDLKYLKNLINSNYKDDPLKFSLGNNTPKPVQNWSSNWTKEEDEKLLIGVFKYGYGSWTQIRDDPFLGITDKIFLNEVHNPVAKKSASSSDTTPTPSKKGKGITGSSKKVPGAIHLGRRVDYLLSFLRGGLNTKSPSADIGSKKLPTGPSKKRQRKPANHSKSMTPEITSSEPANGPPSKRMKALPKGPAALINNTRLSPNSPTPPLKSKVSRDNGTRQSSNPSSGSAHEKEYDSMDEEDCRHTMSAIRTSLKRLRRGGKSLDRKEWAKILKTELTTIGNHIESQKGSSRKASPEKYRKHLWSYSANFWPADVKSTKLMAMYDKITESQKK
# Protein translocase subunit SecA (Escherichia coli (strain K12)), sequence (P10408 whole entry): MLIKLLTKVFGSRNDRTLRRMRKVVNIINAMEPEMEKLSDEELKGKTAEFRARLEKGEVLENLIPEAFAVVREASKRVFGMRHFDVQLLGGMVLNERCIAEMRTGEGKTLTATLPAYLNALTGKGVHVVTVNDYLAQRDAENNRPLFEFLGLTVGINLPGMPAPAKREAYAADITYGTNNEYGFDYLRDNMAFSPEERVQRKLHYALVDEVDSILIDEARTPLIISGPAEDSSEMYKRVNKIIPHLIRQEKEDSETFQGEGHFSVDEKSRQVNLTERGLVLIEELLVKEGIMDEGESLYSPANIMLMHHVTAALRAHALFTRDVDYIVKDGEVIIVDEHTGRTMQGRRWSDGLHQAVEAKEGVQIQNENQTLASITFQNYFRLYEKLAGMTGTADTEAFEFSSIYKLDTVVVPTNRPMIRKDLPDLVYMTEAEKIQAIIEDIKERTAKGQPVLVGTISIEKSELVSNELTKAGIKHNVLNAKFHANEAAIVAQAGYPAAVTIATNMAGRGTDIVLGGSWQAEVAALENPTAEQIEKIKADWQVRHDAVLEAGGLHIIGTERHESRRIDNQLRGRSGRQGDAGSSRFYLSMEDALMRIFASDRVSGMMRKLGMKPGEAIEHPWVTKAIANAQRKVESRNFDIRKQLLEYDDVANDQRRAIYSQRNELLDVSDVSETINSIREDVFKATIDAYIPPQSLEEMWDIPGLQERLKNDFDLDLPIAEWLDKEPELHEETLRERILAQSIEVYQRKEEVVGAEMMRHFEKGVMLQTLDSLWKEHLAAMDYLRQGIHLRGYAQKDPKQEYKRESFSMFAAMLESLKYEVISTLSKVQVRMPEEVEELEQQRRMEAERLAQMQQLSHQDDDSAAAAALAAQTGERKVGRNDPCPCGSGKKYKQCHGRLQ
SMILES,Percent Effect [1] [%],Percent Effect [2] [%],Percent Effect [3] [%],Percent Effect [4] [%],Percent Effect (Trypanosoma cruzi) [%],Percent Effect [5] [%],Percent Effect [6],Percent Effect (Homo sapiens) [%],Percent Effect [7] [%],Percent Effect [8] [%],Percent Effect [9] [%],Percent Effect (N/A)
Cn1ccc2ccnc(CC3CN(C(=O)C4CCC(F)(F)CC4)C3)c21,-2.7,6.76,5.92,5.61,-0.395,-0.696,9.05%,1.45,6.45,14.3,-12.4,
CN(C)c1ccc(C(=O)NCC2(O)CCOCC2)cc1,-4.98,2.7,-2.16,3.55,3.48,3.33,13.1%,-3.96,5.82,12.2,-5.31,
COc1ccc(Cc2cccc(C3CCN(C)CC3)n2)cc1,-2.99,-55.4,8.96,9.53,-0.395,-1.62,6.55%,2.93,5.38,1.3,1.29,
CC(C)OCCCNC(=O)CS(=O)(=O)Cc1ccc(Cl)c(Cl)c1,-6.75,5.2,9.19,-7.16,-5.8,-1.78,9.63%,33.8,3.88,12.2,-5.85,
CCC1=N[C@@]2(CC[C@@H]3CN(C(=O)NC(C)C)C[C@@H]32)C(=O)N1C,-5.93,18.9,-5.97,2.32,3.12,2.92,10.9%,1.5,3.96,18.3,-6.51,
CN(CC1CC1)C(=O)CN(Cc1cccc(O)c1)C1CCC(O)CC1 (stereo not drawn),-0.997,-2.7,-5.33,8.92,1.07,24.6,11.1%,12,0,1.24,0.446,
COc1ccccc1CC(=O)NCCCN1CCCC1C(=O)N(C)C (stereo not drawn),-0.00806,8.22,-2.99,6.95,2.35,8.64,18.6%,-15.4,6.45,-2.5,-6.6,
CN(C(=O)NCc1ccncc1)C1CCN(c2ccccc2)C1=O (stereo not drawn),-4.85,13.2,-3.87,3.74,6.58,-3.06,10%,5.78,6.37,12.2,-10.8,
O=C(NCCNc1ncccn1)C1CCN(CC(F)(F)F)CC1,-4.28,18.9,5.29,1.52,-6.51,0.802,18.9%,20.5,7.39,11.1,-4.74,
NC(=O)CC1CCN(C(=O)CCOc2ccc(Cl)cc2)CC1,-3.65,10.5,2.65,4.69,0.752,-4.6,8.19%,1.27,6.37,12.2,-8.66,
CCn1cc(NC(=O)NCC(O)CN2CCc3ccccc3C2)cn1 (stereo not drawn),-1.09,23.4,-8.59,-13.8,-0.0979,-6.53,18.2%,34.1,8.57,30.6,-18.1,
Cc1cnn(CCNCCCOc2ccccc2)c1,1.02,-21.1,-5.54,5.86,3.27,1.08,6.85%,-25,6.4,3.7,-0.782,
CC(C)c1ccc(O)c(C(=O)N2CCN(Cc3cscn3)CC2)c1,-1.48,16.2,0.162,10.1,5.85,-6.1,4.85%,26.8,5.94,18.3,-3.11,
CC(=O)NCCc1ccc(C(=O)N2CCCC2c2cnn(C)c2)cc1 (stereo not drawn),-1.4,21.1,-6.64,-8.62,2.89,-3.6,11.9%,1.72,4.43,16.1,-8.59,
CCOCCCn1c(NC(=O)c2ccc(C)nc2)nc2ccccc21,-10.1,7.79,10.5,3.52,2.25,0,4.56%,-7.49,4.85,14.6,0.139,
CCN1CCN(CC(C)(O)c2cccc(C(F)(F)F)c2)CC1 (stereo not drawn),-5.15,5.2,,14.6,-3.92,-3.48,0.175%,-14.6,2.94,-2.35,-0.754,
Cc1nccn1C1CCCN(C(=O)COCC(F)(F)F)C1 (stereo not drawn),-0.686,2.56,,10.1,0.845,-2.05,0.597%,-3.59,-3.35,-1.21,-1.66,
Cc1nn(C)cc1-c1cc(C(F)(F)F)c2c(C)nn(CC(=O)O)c2n1,0.552,14.7,,-7.53,-2.56,-0.885,7.72%,24.1,-1.06,0,-17.3,
CCn1ccnc1CN1CCN(CC(O)Cn2cccn2)CC1 (stereo not drawn),-5.85,0,,-2.48,-1.97,-4.51,11%,18.6,-0.478,6.02,1.41,
Cc1ccccc1CSc1nc(N)cc(N2CCOC(C(N)=O)C2)n1 (stereo not drawn),-5.78,2.7,-2.45,-7.55,-4.4,0.248,10%,22.4,6.45,11.1,-1.13,
COCc1noc(-c2ccc(N3CCCCC3CO)nc2)n1 (stereo not drawn),-2.04,-5.41,,7.35,-0.485,6.64,62% and 48.5% and 57.3%,2.19,0.532,0,-0.226,26.9%
COc1ccc(-c2ccnc3c2C(=O)CCC3)cc1,0.627,22.7,,-8.36,0.789,0.885,78.1% and 77.9% and 84.4%,22.2,2.12,7.5,-22.2,54.8% and 45.5%
